Source: PubChem BioAssay
ADAM17 inh: ADAM17 inhibition, QFRET primary screen | AID 720648 | P78536 | recombinant ADAM17, EDANS/DABCYL FRET peptide cleavage | inhibition, % at 6.95 µM | hit rate 0.83% among 370,000;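 active = inhibition above the mean of compounds lying between control limits plus 3 SD, set per campaign, cut at about 8.5% in these data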;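 also: 0% = DMSO-only wells as the low control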
Target sequence (P78536 215-824 limits assumed): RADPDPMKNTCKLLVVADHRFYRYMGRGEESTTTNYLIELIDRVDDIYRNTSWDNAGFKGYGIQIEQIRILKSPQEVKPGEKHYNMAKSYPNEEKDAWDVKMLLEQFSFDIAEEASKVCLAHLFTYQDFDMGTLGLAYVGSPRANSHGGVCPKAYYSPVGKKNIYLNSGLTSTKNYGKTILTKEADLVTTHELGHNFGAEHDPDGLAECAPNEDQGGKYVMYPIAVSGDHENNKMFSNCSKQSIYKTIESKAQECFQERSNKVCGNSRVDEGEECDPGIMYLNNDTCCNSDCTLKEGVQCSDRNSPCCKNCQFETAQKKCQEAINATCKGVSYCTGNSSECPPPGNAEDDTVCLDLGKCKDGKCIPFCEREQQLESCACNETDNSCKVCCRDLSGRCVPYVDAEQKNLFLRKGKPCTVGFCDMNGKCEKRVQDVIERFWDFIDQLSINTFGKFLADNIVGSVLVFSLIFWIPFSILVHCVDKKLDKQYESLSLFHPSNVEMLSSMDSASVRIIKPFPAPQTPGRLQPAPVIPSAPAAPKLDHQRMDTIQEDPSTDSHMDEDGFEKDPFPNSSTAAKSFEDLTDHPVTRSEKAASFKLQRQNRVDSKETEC
FAS TE block: FAS thioesterase (human) inhibition; inhibition, % at 15 µM; recombinant FAS-TE, OMFH fluorogenic substrate, fluorescence endpoint; P49327; hit rate 0.67% among 360,000;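 active = compounds whose normalised, plate-corrected inhibition of enzyme fluorescence in the single-dose primary screen is 50% or more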;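 also: 0% = DMSO with enzyme and 100% = substrate without enzyme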
ADAM10 inh: ADAM10 inhibition, QFRET primary screen | recombinant ADAM10, EDANS/DABCYL FRET peptide cleavage, 3 h | AID 720582 | inhibition, % at 7 µM | hit rate 0.62% among 370,000;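 active = inhibition above a per-campaign cutoff equal to the mean of compounds falling between control-based bounds plus 3 SD, cut at about 20% in these data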;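 also: 0% = DMSO wells while the 100% control is not disclosed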
NR3A LBD binder: modulators (binders) of human NR3A ligand-binding domain; NR3A LBD differential scanning fluorimetry, Tm shift; 0% = protein alone, 100% = glycine-bound protein; hit rate 2.5% among 340,000; Tm shift relative to glycine control, % at 25 µM;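 active = melting temperature shift of at least 10% of the positive control shift, at one fixed dose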
aDG glyco act: alpha-DG glycosylation activation; Pro5-aDG cells, alpha-DG glycosylation AlphaScreen (IIH6); 0% Pro5, 100% B10-LARGE cell signal; activation, % at 10 µM; hit rate 0.22% among 360,000; AID 624168;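 active = activation of at least 8% versus controls, or a plate z-score of at least 8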;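 also: Pro5 are CHO cells carrying HIG-tagged alpha-DG that lacks glycosylation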
FAS-TE conf: confirmation of human fatty acid synthase thioesterase inhibitors; shares compounds with FAS TE block; recombinant FAS-TE, OMFH fluorogenic substrate, fluorescence; hit rate 45% among 2,300; AID 624325; inhibition, % at 15 µM;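 active = compounds inhibiting the enzyme by at least 50% at 15 µM in any one of the replicates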;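 also: 0% = enzyme with DMSO only and 100% = wells lacking enzyme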
Starred values were filed as active, the others as inactive; . = no result shown; ! = a repeat was not active. A selection: hits, their analogues and other compounds. The true share with any hit is near 4%.

SMILES	ADAM17 inh	FAS TE block	ADAM10 inh	NR3A LBD binder	aDG glyco act	FAS-TE conf
O=C(C[C@H]1C[C@H](C(=O)N2CCOCC2)[C@@]2(CCC3CCCC3)c3[nH]c4ccc(Cl)cc4c3CCN2C1=O)NCC12CC3CC(CC(C3)C1)C2	-7	82*	-6	-1	0	2
COC(=O)c1ccccc1NC(=O)COC(=O)c1ccc(C)c(NC(=O)c2ccco2)c1	2	71*	9	-2	0	17
COCCN(C(=O)COC(=O)c1cccc2ccccc12)c1c(N)n(Cc2ccccc2)c(=O)[nH]c1=O	-4	-1	-9	6	0	.
O=C(c1cc(-c2cccs2)nc2ccccc12)N1CCN(c2ccccc2)CC1	-17	50*	-55	-6	0	21
O=[N+]([O-])c1ccc(S(=O)(=O)Nc2nnc(C3CCCCC3)s2)cc1	4	50*	8	-12	0	65*
Cc1cc(C)cc(N(CC(=O)N2CCn3c2nc2ccccc23)S(=O)(=O)c2c(C)noc2C)c1	-3	65*	8	-8	0	28
O=C(c1cc(COc2cccc(C(F)(F)F)c2)on1)N1C[C@@H]2CCC[C@H]1C2	0	56*	4	-1	1	24*
O=C(NCc1ccccc1F)C1CCN(C(=O)Nc2ccc(F)cc2)CC1	0	-2	6	-3	0	.
CC(=O)N1CCN(C(=O)c2ccc(NS(=O)(=O)c3cc(C)ccc3C)cc2)CC1	2	-4	-7	-3	0	.
COCc1cc(C)nc(OCC(=O)N/N=C/c2ccc(-c3cc([N+](=O)[O-])ccc3C)o2)c1C#N	-2	20	-1	1	0	.
COc1cccc(Nc2nc(-c3cccs3)nc3ccccc23)c1	-12	51*	-44	21*	1	34
COc1ccccc1OCCCCOc1ccccc1F	1	24	-1	3	0	.
COc1ccc([N+](=O)[O-])cc1NC(=O)C1(c2ccccc2)CCOCC1	1	51*	12	-3	0	53*
COc1ccc(N(CC(=O)N/N=C/c2ccc(OC3CSC3)cc2)S(=O)(=O)c2ccccc2)cc1	-1	50*	-2	16*	0	6
COc1ccc(N2CCN(CCOc3ccc4c(C)cc(=O)oc4c3)CC2)cc1	-9	-8	-24	4	0	.
Cc1ccc(C)c(OCCn2ccnc2)c1	.	-6	.	0	0	.
O=C(COC(=O)CCCOc1ccc(Cl)cc1Cl)NCc1ccc(F)cc1	4	0	2	-10	0	.
CCOc1cc(/C=C(\C#N)C(=O)Nc2ccccc2C(=O)O)ccc1OC(=O)c1ccc(C)cc1	2	80*	1	-1	0	-8
O=C(Cn1c(=O)[nH]c2ccccc2c1=O)Nc1ccc2c(c1)OCCO2	1	-4	6	2	0	.
Cn1c(SCC(=O)N2c3ccccc3CCc3ccccc32)nnc1-c1cc2ccccc2cc1O	3	67*	1	-2	0	9
O=C(COC(=O)c1cc([N+](=O)[O-])ccc1N1CCOCC1)NCc1ccc(Cl)cc1Cl	2	93*	-7	-5	1	93*
COc1ccc(NC(=O)C2C(=O)N(C)C3(C)CC2c2ccccc2O3)cc1 (configuration not stated)	-2	-3	3	2	0	.
O=C(NNS(=O)(=O)c1ccc([N+](=O)[O-])cc1)c1ccc([N+](=O)[O-])cc1	-3	74*	3	1	0	77*
CCN(CC)S(=O)(=O)c1ccc(-c2csc(C)n2)cc1	0	4	5	2	0	.
CC1CCN(CCNC(=O)c2ccc3c(=O)n(CCc4ccccc4)c(=O)[nH]c3c2)CC1	-19	.	-47	.	.	.
SMILES	ADAM17 inh	FAS TE block	ADAM10 inh	NR3A LBD binder	aDG glyco act	FAS-TE conf
O=C(Nc1ccc2oc(-c3cccnc3)nc2c1)c1cccnc1	-5	-8	-19	-3	0	.
CCc1nc2ccc(C(=O)NCc3ccc(OC)cc3)cn2c1N(CCC(C)C)CCN(C)C	-5	-6	-28	.	0	.
COC(=O)N1C(=O)[C@](c2ccc(OC)cc2)(C(C)C)N1C(=O)OC	-1	72*	-3	-1	0	82*
COC(=O)c1cccc(NC(=S)NCc2ccc(Cl)cc2)c1	-1	18	6	0	0	.
Cc1nc2sc(C(c3cccc(F)c3)N3CCC(C)CC3)c(O)n2n1 (configuration not stated)	-5	-9	3	1	0	.
Cc1ccc(N2CC(C)Cn3c2nc2c3c(=O)n(CC(=O)OCc3ccccc3)c(=O)n2C)cc1C (configuration not stated)	-2	54*	-6	-3	0	5
CC(Sc1nncn1C)C(=O)Nc1nnc(-c2ccccc2)s1 (configuration not stated)	0	-6	-3	0	0	.
CCOc1ccc(-n2cc(C(=O)Nc3cccc(Cl)c3)c3cc(OC)c(OC)cc3c2=O)cc1	2	59*	5	-1	1	19
CCc1ccc(S(=O)(=O)N2c3ccc(C)cc3C3CN(C)CCC32)cc1 (configuration not stated)	-4	-3	-5	0	0	.
Cn1c(=O)c2c(nc(N3CCOCC3)n2CCSc2ncccn2)n(C)c1=O	2	-6	-10	-1	0	.
Cc1cc(C)n2nc(C(=O)Nc3nnc(C4CC4)s3)nc2n1	-5	-14	3	-1	0	.
CCN(CC)C(=O)C1CCCN(c2ccc([N+](=O)[O-])cc2/C=N/NC(=O)c2ccccc2)C1 (configuration not stated)	1	85*	8	7	0	56*
Cc1ccc(C)c(CN2C(=O)c3ccccc3S(=O)c3ccc(C(=O)N4CCN(c5ccccn5)CC4)cc32)c1 (configuration not stated)	6	72*	15	0	0	38
